Assay results published in the antibiotic and cytotoxicity screens of Wong et al. (2023).
About 1,500 (3.8%) of roughly 39,000 compounds were called active. The sample holds actives, similar compounds and a random draw of the others, so the mix is not that of the screen.

system: HSkMC (human skeletal muscle cells); test: cytotoxicity call (relative viability < 0.9); conditions: 10 µM

Structure (SMILES) | cytotoxicity call
CC(C)CC#Cc1ccc2c(c1)O[C@@H](CN(C)C(=O)c1cnccn1)[C@@H](C)CN([C@H](C)CO)S2(=O)=O | inactive
CC[C@@H](C)N[C@H]1CCS(=O)(=O)C1 | inactive
C[C@H](CO)N1C[C@H](C)[C@@H](CN(C)C(=O)Nc2ccccc2)OCCCC[C@H](C)Oc2ccc(NC(=O)Nc3ccc(F)cc3)cc2C1=O | inactive
C[C@H](CO)N1C[C@H](C)[C@H](CN(C)C(=O)NC2CCCCC2)OCCCC[C@H](C)Oc2ccc(NC(=O)Nc3ccc(C(F)(F)F)cc3)cc2C1=O | inactive
C[C@@H]1CCCCO[C@H](CN(C)C(=O)Cc2ccccc2)[C@H](C)CN([C@@H](C)CO)C(=O)c2cc(NC(=O)Nc3ccc(C(F)(F)F)cc3)ccc2O1 | active
O=C(NCCN1CCCC1)[C@H]1[C@H](CO)[C@H]2Cn3c(cccc3=O)[C@H]2N1C(=O)c1ccccc1 | inactive
C[C@@H]1CCCCO[C@H](CN(C)C(=O)Cc2ccccc2)[C@@H](C)CN([C@@H](C)CO)C(=O)c2cc(NS(=O)(=O)c3ccc(F)cc3)ccc2O1 | inactive
COc1ccc(S(=O)(=O)Nc2ccc3c(c2)CC(=O)N([C@@H](C)CO)C[C@@H](C)[C@@H](CN(C)Cc2ccc(-c4ccccc4)cc2)O3)cc1 | inactive
CN1C(=O)c2cc(NS(C)(=O)=O)ccc2OC[C@H]2O[C@@H](CC(=O)N3CCOCC3)CC[C@@H]21 | inactive
CC(C)(C)[S@@](=O)N1Cc2cc(C(=O)NCCc3ccncc3)nc(-c3cccc(-c4ccc(C#N)cc4)c3)c2[C@H]1CCO | inactive
Cc1c(-c2ccc(C(N)=O)c3[nH]c4cc(C(C)(C)O)ccc4c23)cccc1-n1cnc2ccccc2c1=O | active
C=CCC[C@H](Cc1ccc(F)cc1)C(=O)OC[C@H]1CCCN1C(=O)[C@@H](CC=C)CC(=O)N(CCO)Cc1ccccc1 | active
CC(C)NC(=O)N(C)C[C@@H]1OCCCC[C@H](C)Oc2ccc(NC(=O)Nc3ccc(C(F)(F)F)cc3)cc2C(=O)N([C@@H](C)CO)C[C@H]1C | inactive
C[C@H]1CN([C@@H](C)CO)C(=O)c2cc(NC(=O)Nc3ccc(C(F)(F)F)cc3)ccc2O[C@@H]1CN(C)Cc1ccc(C(=O)Nc2ccccc2N)cc1 | inactive
C[C@@H]1CN([C@H](C)CO)C(=O)c2cc(NC(=O)c3ccncc3)ccc2O[C@@H]1CN(C)S(=O)(=O)c1cn(C)cn1 | inactive
C[C@H](CO)N1C[C@H](C)[C@H](CN(C)Cc2cccc(C(F)(F)F)c2)Oc2ncc(-c3cccc(F)c3)cc2C1=O | inactive
COc1cc([C@@H]2c3cc4c(cc3[C@@H](O[C@@H]3O[C@@H]5CO[C@@H](C)O[C@H]5[C@H](O)[C@H]3O)[C@@H]3COC(=O)[C@@H]23)OCO4)cc(OC)c1O | inactive
C[C@H]1CCCCO[C@H](CN(C)Cc2ccc(C(F)(F)F)cc2)[C@@H](C)CN([C@@H](C)CO)C(=O)c2cc(NS(=O)(=O)c3ccc(F)cc3)ccc2O1 | inactive
N=c1ccn2c(n1)O[C@H]1[C@H](O)[C@@H](CO)O[C@H]12 | active
CC(C)N1C[C@H](C)[C@@H](CN(C)Cc2ccc(Oc3ccccc3)cc2)Oc2c(NC(=O)C3CCN(C)CC3)cccc2C1=O | inactive
COc1ccc(NC(=O)N(C)C[C@H]2OCCCC[C@@H](C)Oc3ccc(NC(=O)NC(C)C)cc3C(=O)N([C@H](C)CO)C[C@H]2C)cc1 | inactive
Cn1cc(-c2ccno2)c(C(=O)O)n1 | inactive
COc1ccc(CN(C)C[C@H]2OCCCC[C@@H](C)Oc3ccc(NC(=O)Cc4ccccc4)cc3C(=O)N([C@H](C)CO)C[C@@H]2C)cc1 | inactive
C[C@@H]1CCCCO[C@@H](CN(C)C(=O)c2ccccc2)[C@@H](C)CN([C@H](C)CO)C(=O)c2cc(NC(=O)Cc3ccccc3)ccc2O1 | inactive

Structure (SMILES) | cytotoxicity call
C[C@@H]1CN([C@H](C)CO)C(=O)c2cc(NS(=O)(=O)c3ccc(F)cc3)ccc2O[C@@H]1CN(C)Cc1ccc(Cl)c(Cl)c1 | inactive
C[C@@H]1CN([C@@H](C)CO)C(=O)c2cc(NC(=O)NC3CCCCC3)ccc2O[C@@H](C)CCCCO[C@@H]1CN(C)C(=O)Nc1ccc2c(c1)OCO2 | inactive
C[C@@H]1CN([C@H](C)CO)C(=O)c2cc(NC(=O)CCC(F)(F)F)ccc2O[C@@H](C)CCCCO[C@@H]1CN(C)Cc1ccc(Cl)c(Cl)c1 | active
C[C@@H]1CN([C@H](C)CO)C(=O)Cc2cc(NC(=O)CCCCCC(=O)Nc3ccccc3N)ccc2O[C@H]1CN(C)CC1CCCCC1 | inactive
C[C@H]1CN([C@@H](C)CO)C(=O)c2cc(NC(=O)Cc3cn(C)c4ccccc34)ccc2O[C@@H]1CN(C)Cc1ccc(Cl)c(Cl)c1 | active
CCc1cccc(C(C)C)c1NC(=O)Nc1ccccc1 | inactive
Cn1cnc(S(=O)(=O)N2C[C@@H](O)COC[C@H]3O[C@H](CC(=O)NC4CCC4)CC[C@@H]32)c1 | inactive
CO[C@@H]1CN(C)C(=O)c2cc(NC(=O)Nc3ccccc3)ccc2OC[C@@H](C)N(C(=O)CN(C)C)C[C@@H]1C | inactive
O=C(c1ccccc1Cl)c1cccnc1-c1nnn(Cc2cc(C(F)(F)F)cc(C(F)(F)F)c2)c1-c1ccncc1 | active
O=C(O)CN1Cc2ccccc2C1=O | inactive
CC(C)NC(=O)Nc1cccc2c1O[C@H](CN(C)Cc1ccc(C(=O)O)cc1)[C@H](C)CN([C@@H](C)CO)C2=O | inactive
C[C@@H]1CN([C@@H](C)CO)C(=O)c2cccc(NC(=O)Nc3cccc4ccccc34)c2O[C@H]1CN(C)S(=O)(=O)c1ccc(F)cc1 | inactive
C[C@@H]1CN([C@H](C)CO)C(=O)c2cc(NC(=O)Cc3ccccc3)ccc2O[C@@H](C)CCCCO[C@H]1CN(C)C(=O)Nc1cccc2ccccc12 | inactive
C=CC[C@H](CC(=O)N(CCO)Cc1ccccc1)C(=O)N[C@H](COC(=O)[C@@H](CC=C)CC(=O)OC(C)(C)C)Cc1c[nH]c2ccccc12 | inactive
C[C@H]1CN([C@@H](C)CO)C(=O)c2cc(NC(=O)Nc3ccc(C(F)(F)F)cc3)ccc2O[C@@H]1CN(C)S(=O)(=O)c1ccc(Cl)cc1 | inactive
O=C(C[C@H]1C[C@@H]2c3cc(NC(=O)Nc4ccc(C(F)(F)F)cc4)ccc3O[C@@H]2[C@H](CO)O1)NCc1ccc(Cl)cc1 | inactive
Oc1ccc(C2(c3ccccc3F)CCC(F)(F)CC2)cc1 | inactive
COc1ccc(S(=O)(=O)N(C)C[C@@H]2Oc3ccc(NC(=O)Nc4cccc5c4CCCC5)cc3CC(=O)N([C@@H](C)CO)C[C@@H]2C)cc1Cl | inactive
C[C@@H]1CN([C@@H](C)CO)C(=O)c2cccc(NC(=O)Nc3ccc(F)cc3)c2O[C@@H]1CN(C)C(=O)Nc1ccc(C(F)(F)F)cc1 | inactive
C[C@@H]1CN([C@@H](C)CO)C(=O)c2cc(NC(=O)Nc3ccc(C(F)(F)F)cc3)ccc2O[C@H]1CN(C)C(=O)NC1CCCCC1 | inactive
C[C@H](CO)N1C[C@H](C)[C@H](CN(C)C(=O)c2ccccc2)OCCCC[C@H](C)Oc2ccc(NC(=O)NC3CCCCC3)cc2C1=O | inactive
C[C@H]1CN([C@@H](C)CO)C(=O)c2cccc(NC(=O)Nc3cccc4ccccc34)c2O[C@@H]1CN(C)C(=O)NC1CCCCC1 | inactive
Cc1noc(C)c1NC(=O)Nc1cccc2c1O[C@@H](CN(C)C(=O)NC(C)C)[C@H](C)CN([C@H](C)CO)C2=O | inactive
O=C(C[C@@H]1CC[C@@H]2[C@H](COC[C@H](O)CN2S(=O)(=O)c2ccccc2F)O1)N1CCC(Cc2ccccc2)CC1 | inactive

Structure (SMILES) | cytotoxicity call
C[C@@H]1CN([C@H](C)CO)C(=O)Cc2cc(NS(=O)(=O)c3cn(C)cn3)ccc2O[C@H]1CN(C)CC1CC1 | inactive
Cc1ccc(S(=O)(=O)N(C)C[C@H]2Oc3ccc(NC(=O)Nc4ccc(C(F)(F)F)cc4)cc3C(=O)N([C@H](C)CO)C[C@@H]2C)cc1 | inactive
C=CCC[C@@H](Cc1ccc(F)cc1)C(=O)O[C@@H](CNC(=O)[C@@H](CC=C)CC(=O)N[C@H](CO)Cc1ccccc1)c1ccccc1 | inactive
C[C@@H]1CN([C@H](C)CO)C(=O)Cc2cc(NC(=O)Nc3ccccc3)ccc2O[C@@H]1CN(C)C(=O)Nc1cccc2ccccc12 | inactive
C[C@@H]1CN([C@@H](C)CO)C(=O)c2cccc(NC(=O)Nc3ccc(F)cc3)c2O[C@@H]1CN(C)Cc1ccc(-c2ccccc2)cc1 | active
COc1ccc(S(=O)(=O)N(C)C[C@@H]2OCCCC[C@@H](C)Oc3ccc(NC(=O)Nc4ccccc4)cc3C(=O)N([C@H](C)CO)C[C@H]2C)cc1 | inactive
C=CCC1C=C(C)CC(C)CC(OC)C2OC(O)(C(=O)C(=O)N3CCCCC3C(=O)OC(C(C)=CC3CCC(O)C(OC)C3)C(C)C(O)CC1=O)C(C)CC2OC (stereo unspecified) | inactive
Cc1nc(C)n(C(=O)N2CCOCC2)n1 | inactive
COc1ccc(NC(=O)Nc2cccc3c2O[C@@H](CN(C)Cc2ccc(C(F)(F)F)cc2)[C@H](C)CN([C@@H](C)CO)C3=O)cc1 | inactive
CCC(=O)Nc1ccc2c(c1)OC[C@H](C)N(C(=O)CN1CCOCC1)C[C@@H](C)[C@H](OC)CN(C)C2=O | inactive
O=C(C[C@@H]1C[C@H]2c3cc(NS(=O)(=O)c4ccc(F)cc4)ccc3O[C@H]2[C@@H](CO)O1)NC1CCCCC1 | inactive
Cc1cc(OCc2nnc(SC3CCCC3)n2-c2cccnc2)ccc1-c1ccc(S(C)(=O)=O)cc1 | active
C=C(CO)C(=O)O[C@@H]1[C@H]2C(=C)C(=O)O[C@@H]2[C@H]2O[C@]2(C)CC/C=C(/C(=O)OC)[C@H]1OC(C)=O | active
C[C@@H]1CCCCO[C@@H](CN(C)C(=O)NC2CCCCC2)[C@@H](C)CN([C@H](C)CO)C(=O)c2cc(NC(=O)CCCCCC(=O)Nc3ccccc3N)ccc2O1 | inactive
CC(C)Cn1cnc2c1c(=O)n(C)c(=O)n2C | inactive
C[C@H](CO)N1C[C@H](C)[C@@H](CN(C)C(=O)Nc2ccc(C(F)(F)F)cc2)OCCCC[C@H](C)Oc2ccc(NS(=O)(=O)c3ccccc3)cc2C1=O | inactive
C[C@@H]1CN([C@@H](C)CO)C(=O)c2cc(NC(=O)Nc3ccc(F)cc3)ccc2O[C@@H]1CN(C)Cc1ccc(Oc2ccccc2)cc1 | active
C[C@@H]1CN([C@@H](C)CO)C(=O)c2cc(C#CC3(O)CCCC3)cnc2O[C@@H]1CN(C)C(=O)C1CCOCC1 | inactive
NC(=O)C1N=CN([C@@H]2O[C@H](CO)[C@@H](O)[C@H]2O)C1=O (stereo partly specified) | inactive
C[C@H]1CN([C@@H](C)CO)C(=O)Cc2cc(NC(=O)Cc3cn(C)c4ccccc34)ccc2O[C@@H]1CN(C)Cc1ccc(C(=O)Nc2ccccc2N)cc1 | inactive
CC1CCC2(OC1)OC1CC3C4CCC5CC(O)CCC5(C)C4CC(=O)C3(C)C1C2C (stereo unspecified) | inactive
C[C@H]1CN([C@@H](C)CO)C(=O)c2cc(NS(=O)(=O)c3ccc(F)cc3)ccc2O[C@@H]1CN(C)Cc1ccc(Oc2ccccc2)cc1 | inactive
O=C(/C=C/c1cc2c(cc1Br)OCCO2)c1c(-c2ccccc2)c2cc(Cl)ccc2[nH]c1=O | active
